The text below walks through data of PubChem BioAssay.

Activity calls are given as the source filed them.

Experiment [1] concerns Plasmodium falciparum Sir2 (PF13_0152, Sir2A). In words: Plasmodium falciparum Sir2A binding compounds – biochemical, small-molecule microarray, 635 nm fluorescence, primary screen (AID 1098).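 Also: score merges spot fluorescence intensity with its signal-to-noise ratio.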 The following applies: fluorescence 635 nm, higher = more signal.
The nature of experiment [2]: probe aDKK1 binding to arrayed compounds – biochemical, biotinylated probe, 635/667 nm fluorescence, primary screen (AID 1099).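 Also: score merges 667nm spot fluorescence with signal to noise across triplicate slides.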 The following applies: small-molecule microarray, higher = more signal.
Experiment [3] can be described thus: probe aCHRDL2 binding to arrayed compounds – biochemical, biotinylated probe, 635/667 nm fluorescence, primary screen (AID 1100). As to conditions: small-molecule microarray, higher = more signal.
A short description of experiment [4]: change in splice reporter luminescence, either direction, cell-based, HEK293, spliceosome inhibition project, primary screen (AID 1101).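 Also: HEK293 cells carrying a splicing-competent luciferase reporter gene; test concentration not given here.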 As to conditions: HEK293 splicing luciferase reporter, 24 h, higher = more signal, called active from +8 up or from −8 down. For orientation: A reporter such as luciferase makes a cellular process visible.
Experiment [5] has as its target Fibroblast growth factor 10 (Homo sapiens) (UniProt O15520). Description: compounds binding fibroblast growth factor 10 – biochemical, small-molecule microarray, 635 nm fluorescence, primary screen (AID 1102). As to conditions: FGF10 binding, fluorescence 635 nm, higher = more signal.
Experiment [6] has as its system glycogen synthase kinase-3 (GSK3A per assay name; protocol says GSK3B). In words: compounds binding glycogen synthase kinase-3 – biochemical, small-molecule microarray, 635 nm fluorescence, GSK3A, primary screen (AID 1103). Also: the record names both GSK3A and GSK3B. The following applies: fluorescence 635 nm, higher = more signal.
Experiment [7] concerns the target Epidermal growth factor receptor (Homo sapiens) (UniProt P00533). Description: compounds binding epidermal growth factor receptor – biochemical, small-molecule microarray, 635 nm fluorescence, primary screen (AID 1104).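 Also: score merges 667 nm emission intensity with spot signal to noise over triplicate slides.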 As to conditions: EGFR binding, higher = more signal.
Experiment [8] addresses Follistatin-related protein 3 (Homo sapiens) (UniProt O95633). Description: compounds binding follistatin-related protein 3 – biochemical, small-molecule microarray, 635 nm fluorescence, primary screen (AID 1105).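 Also: score merges emission near 667 nm and signal to noise per printed spot across three slides.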 The following applies: FSTL3 binding, higher = more signal.
Experiment [9] addresses Dickkopf-related protein 1 (Homo sapiens) (UniProt O94907). In words: small molecules binding DKK1 protein – biochemical, small-molecule microarray, 635 nm fluorescence scan, primary screen (AID 1106).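 Also: score merges emission near 667 nm with signal to noise over three replicate slides.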 The following applies: higher = more signal.
Experiment [10] deals with Inhibin beta A chain (activin A). Description: small molecules binding activin A – biochemical, small-molecule microarray, 635 nm fluorescence scan, primary screen (AID 1107).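 Also: mouse activin A protein probed at 4.33 µg/mL on printed slides; score merges bound-protein fluorescence near 667 nm with spot signal-to-noise.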 The following applies: INHBA, higher = more signal.
For experiment [11], the system named is Human papillomavirus type 1a protein E7 (residues 44-93). Description: small molecules binding HPV E7 44-93 – biochemical, small-molecule microarray, residues 44-93, 635 nm fluorescence, primary screen (AID 1108).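 Also: E7 fragment applied at 1 µg/mL in TBST for 1 h at 4 C; score combines spot fluorescence with its signal to noise ratio.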 The following applies: fluorescence 635 nm, higher = more signal.
The nature of experiment [12]: hepatitis C replication reporter changes, two-sided – Huh7 cells, luciferase reporter, HCV replication inhibitor project, primary screen (AID 1109).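 Also: huh7 hepatoma cells harbouring a luciferase neomycin HCV replicon reporter; luciferase luminescence as measure of HCV replicon replication; test concentration not given here.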 As to conditions: Huh7 HCV replicon luciferase reporter, 48 h; higher = more signal.
Experiment [13] deals with Left-right determination factor 2 (Homo sapiens) (UniProt O00292). In words: small molecules binding LEFTY2 protein – biochemical, small-molecule microarray, 635 nm fluorescence scan, primary screen (AID 1110). As to conditions: higher = more signal.
Chain of Left-right determination factor 2 (Homo sapiens) (O00292 whole entry, looked up): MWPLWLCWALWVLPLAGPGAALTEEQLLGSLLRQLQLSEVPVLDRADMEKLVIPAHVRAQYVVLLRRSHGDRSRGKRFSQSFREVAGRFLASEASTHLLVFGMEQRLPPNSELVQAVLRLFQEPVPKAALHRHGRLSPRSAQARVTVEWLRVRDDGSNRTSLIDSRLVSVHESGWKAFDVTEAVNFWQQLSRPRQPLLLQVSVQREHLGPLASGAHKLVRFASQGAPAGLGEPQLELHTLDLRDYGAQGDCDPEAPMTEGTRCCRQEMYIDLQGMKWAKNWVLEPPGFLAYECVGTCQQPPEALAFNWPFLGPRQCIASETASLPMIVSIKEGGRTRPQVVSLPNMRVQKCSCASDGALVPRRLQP
For experiment [14], the target named is Calmodulin-1 (Homo sapiens) (UniProt P0DP23). Description: small molecules binding calmodulin-1 with EGTA – biochemical, small-molecule microarray, Cy5-labelled CALM1, profiling panel (AID 1111).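 Also: labelled calmodulin applied in Tris saline Tween buffer holding calcium plus EGTA and DTT.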 As to conditions: Cy5-CALM1 binding fluorescence, higher = more signal.
Experiment [15] has the same target. In words: small molecules binding Ca-loaded calmodulin-1 – biochemical, small-molecule microarray, Cy5-labelled CALM1, plus calcium, artefact control for SMM control-protein annotation, profiling panel (AID 1112).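 Also: score merges spot fluorescence with signal to noise from triplicate slides.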 The following applies: Cy5-CALM1 binding fluorescence, higher = more signal.
A short description of experiment [16]: probe aWnt5a binding to arrayed compounds – biochemical, biotinylated probe, 635/667 nm fluorescence, primary screen (AID 1113).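 Also: score merges 667 nm fluorescence intensity with signal-to-noise per printed feature.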 The following applies: small-molecule microarray, higher = more signal.
A short description of experiment [17]: probe aShh binding to arrayed compounds – biochemical, biotinylated probe, 635/667 nm fluorescence, primary screen (AID 1114).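 Also: probe is biotin-labelled aShh protein from a stem cell growth factor screen; measures binding of labelled protein to compounds printed on the slide; score merges feature fluorescence at 667 nm with signal-to-noise.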 The following applies: small-molecule microarray, higher = more signal.
The nature of experiment [18]: probe aNog binding to arrayed compounds – biochemical, biotinylated probe, 635/667 nm fluorescence, primary screen (AID 1115).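 Also: probe is biotinylated aNog protein used at 0.15 µg/mL for 1 h at 4 C; z-score combines 667 nm fluorescence of each spot with its signal to noise.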 As to conditions: small-molecule microarray, higher = more signal.
The target of experiment [19] is Torsin-1A-interacting protein 1 (Homo sapiens) (UniProt Q5JTV8). Description: compound microarray binding of lysate hLAP1 – cell lysate, small-molecule microarray, COS7 lysate, 635/667 nm fluorescence, primary screen (AID 1116). As to conditions: 635 nm fluorescence, higher = more signal.
Chain of Torsin-1A-interacting protein 1 (Homo sapiens) (Q5JTV8 whole entry, looked up): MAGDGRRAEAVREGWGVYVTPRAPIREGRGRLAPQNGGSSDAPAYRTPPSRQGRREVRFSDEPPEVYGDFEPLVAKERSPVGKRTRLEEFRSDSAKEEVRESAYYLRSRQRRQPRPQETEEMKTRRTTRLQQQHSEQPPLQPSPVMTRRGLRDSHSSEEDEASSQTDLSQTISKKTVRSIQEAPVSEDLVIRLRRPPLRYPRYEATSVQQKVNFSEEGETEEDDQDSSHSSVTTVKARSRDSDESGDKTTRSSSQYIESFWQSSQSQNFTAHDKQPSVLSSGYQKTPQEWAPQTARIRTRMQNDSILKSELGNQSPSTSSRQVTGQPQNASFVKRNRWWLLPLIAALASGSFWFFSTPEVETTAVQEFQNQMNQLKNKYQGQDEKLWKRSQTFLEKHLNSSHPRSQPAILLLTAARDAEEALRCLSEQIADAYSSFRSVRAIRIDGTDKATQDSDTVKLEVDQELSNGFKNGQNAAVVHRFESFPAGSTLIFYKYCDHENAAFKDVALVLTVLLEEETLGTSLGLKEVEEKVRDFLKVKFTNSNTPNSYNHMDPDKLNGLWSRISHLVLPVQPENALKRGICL
The target in experiment [20] is Alpha-bungarotoxin (Bungarus multicinctus) (UniProt P60615). In words: compounds binding labelled alpha-BTX control protein – biochemical, small-molecule microarray, Alexa647 label, 635/667 nm fluorescence, artefact control for SMM control protein annotation, profiling panel (AID 1117). As to conditions: alpha-BTX-A647 binding fluorescence, higher = more signal.
Chain of Alpha-bungarotoxin (Bungarus multicinctus) (P60615 whole entry, looked up): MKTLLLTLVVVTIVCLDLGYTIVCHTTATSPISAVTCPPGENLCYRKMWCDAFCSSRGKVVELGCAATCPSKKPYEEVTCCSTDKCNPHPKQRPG

Chain of Follistatin-related protein 3 (Homo sapiens) (O95633 whole entry, looked up): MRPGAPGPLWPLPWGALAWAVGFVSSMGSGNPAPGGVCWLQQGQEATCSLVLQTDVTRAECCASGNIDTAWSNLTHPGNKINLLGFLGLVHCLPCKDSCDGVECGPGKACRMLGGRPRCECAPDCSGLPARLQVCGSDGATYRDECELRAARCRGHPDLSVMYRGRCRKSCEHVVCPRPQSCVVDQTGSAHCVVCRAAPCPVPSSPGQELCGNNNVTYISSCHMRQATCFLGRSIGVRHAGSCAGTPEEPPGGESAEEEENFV
Chain of Dickkopf-related protein 1 (Homo sapiens) (O94907 whole entry, looked up): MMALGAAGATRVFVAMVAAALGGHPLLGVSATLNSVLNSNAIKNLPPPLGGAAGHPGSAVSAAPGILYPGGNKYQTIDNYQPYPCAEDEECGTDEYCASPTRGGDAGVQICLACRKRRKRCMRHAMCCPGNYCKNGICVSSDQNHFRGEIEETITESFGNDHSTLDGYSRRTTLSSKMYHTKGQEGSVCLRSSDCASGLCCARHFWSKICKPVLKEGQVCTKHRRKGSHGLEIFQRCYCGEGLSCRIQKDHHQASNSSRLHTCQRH
Chain of Epidermal growth factor receptor (Homo sapiens) (P00533 whole entry, looked up): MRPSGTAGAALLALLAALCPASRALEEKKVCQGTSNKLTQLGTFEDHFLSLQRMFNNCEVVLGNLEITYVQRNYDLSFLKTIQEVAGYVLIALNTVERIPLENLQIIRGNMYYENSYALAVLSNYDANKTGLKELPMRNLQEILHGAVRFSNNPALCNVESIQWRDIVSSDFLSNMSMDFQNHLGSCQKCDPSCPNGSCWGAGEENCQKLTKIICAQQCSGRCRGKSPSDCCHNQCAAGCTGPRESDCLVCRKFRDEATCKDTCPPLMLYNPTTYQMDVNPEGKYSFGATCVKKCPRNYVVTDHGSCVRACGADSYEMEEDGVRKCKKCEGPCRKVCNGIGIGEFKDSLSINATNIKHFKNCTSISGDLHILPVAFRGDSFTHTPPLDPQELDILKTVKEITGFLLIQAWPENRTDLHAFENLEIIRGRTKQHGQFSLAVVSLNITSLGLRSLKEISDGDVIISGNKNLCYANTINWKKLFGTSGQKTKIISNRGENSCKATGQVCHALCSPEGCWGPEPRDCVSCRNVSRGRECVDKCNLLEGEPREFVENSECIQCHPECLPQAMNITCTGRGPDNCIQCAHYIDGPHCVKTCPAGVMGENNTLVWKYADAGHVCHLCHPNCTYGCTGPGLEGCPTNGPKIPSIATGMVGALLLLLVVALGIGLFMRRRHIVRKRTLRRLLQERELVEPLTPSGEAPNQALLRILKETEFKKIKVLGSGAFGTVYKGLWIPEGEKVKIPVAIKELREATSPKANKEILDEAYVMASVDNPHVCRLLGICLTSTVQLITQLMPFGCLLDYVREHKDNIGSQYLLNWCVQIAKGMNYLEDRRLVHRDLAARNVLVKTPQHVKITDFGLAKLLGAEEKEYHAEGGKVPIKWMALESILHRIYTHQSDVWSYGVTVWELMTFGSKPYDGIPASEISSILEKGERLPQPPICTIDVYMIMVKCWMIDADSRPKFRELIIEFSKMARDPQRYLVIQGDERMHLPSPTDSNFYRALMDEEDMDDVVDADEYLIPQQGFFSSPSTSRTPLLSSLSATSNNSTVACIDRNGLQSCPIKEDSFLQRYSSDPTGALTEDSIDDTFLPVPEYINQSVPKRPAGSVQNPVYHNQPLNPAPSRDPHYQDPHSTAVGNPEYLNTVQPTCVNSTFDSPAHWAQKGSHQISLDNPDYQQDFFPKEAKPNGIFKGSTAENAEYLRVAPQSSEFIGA
Chain of Fibroblast growth factor 10 (Homo sapiens) (O15520 whole entry, looked up): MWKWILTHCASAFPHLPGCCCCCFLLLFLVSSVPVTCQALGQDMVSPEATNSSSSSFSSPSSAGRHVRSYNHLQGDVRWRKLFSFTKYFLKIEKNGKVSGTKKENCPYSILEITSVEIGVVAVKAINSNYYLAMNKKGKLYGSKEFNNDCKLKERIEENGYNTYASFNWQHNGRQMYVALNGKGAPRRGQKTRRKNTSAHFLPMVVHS

For `O=C(CS)NCCCCCCNC(=O)[C@@H]1C[C@@H]2C(=O)N[C@@H](Cc3ccccc3)C(=O)N2[C@@H]1c1cccc(OCCO)c1`, the composite z-score in experiment [1] is 1.5; in [2], -0.367; in [3], 0.594; in [5], 1.32; in experiment [6], 1.34; in [7], 0.557. Also, the composite z-score in [8] was 1.26; in experiment [9], 0.859; in experiment [10] it was 0.382; in experiment [11] it was 1.39; in [13] it was 0.934; in experiment [14], 0.309. The composite z-score is 0.414 in experiment [15]; 0.0102 in [16]; 0.265 in experiment [17]; 0.0637 in [18]; 0.585 in [19]; 1.2 in experiment [20]. For the same compound, the z-score is 0.528 (inactive) in experiment [4] and -0.698 in [12].
Turning to `CCC(CC)C(O)C1C=CC2C(=O)NC(=O)C2N1Nc1ccc(Cl)cc1Cl` (stereo not given), the composite z-score is 1.28 in experiment [1]; 0.921 in experiment [2]; 1 in experiment [3]; 0.626 in experiment [5]; 0.451 in experiment [6]; -0.304 in experiment [7]. Moreover, the composite z-score is 0.934 in experiment [8]; -0.267 in experiment [9]; 0.764 in experiment [10]; 0.672 in experiment [11]; -0.46 in [13]; 1.93 in [14]. For the same compound, the composite z-score in experiment [15] is 1.15; in experiment [16], -0.12; in experiment [17], 0.234; in experiment [18], -0.452; in experiment [19] it was 0.247; in [20] it was 1.05. Besides, the z-score in [4] was 1.6 (inactive); in [12], -0.759.
`CO[C@H]1O[C@H](CO)[C@@H](OC(=O)Nc2ccc(Oc3ccccc3)cc2)[C@H](OC(=O)Nc2ccc3c(c2)OCO3)[C@H]1OC(=O)Nc1ccc2c(c1)OCO2`: the composite z-score in [1] is 1.26; in experiment [2], 0.86; in experiment [3] it was 0.992; in experiment [5], 1.33; in [6], 1.31; in experiment [7] it was 0.318. In addition, the composite z-score is 1.2 in experiment [8]; 0.612 in [9]; 0.944 in experiment [10]; 1.3 in [11]; 0.467 in [13]; 1.96 in experiment [14]. Moreover, the composite z-score is -0.207 in [15]; 0.105 in experiment [16]; -0.183 in experiment [17]; 0.414 in experiment [18]; 1.62 in experiment [19]; 2.13 in experiment [20]. Further, the z-score in experiment [4] is -1.61 (inactive); in [12], -0.289.
Regarding `COc1ccc(/C=C/C=O)cc1`, the composite z-score in experiment [1] is -0.166; in experiment [2] it was -0.201; in experiment [3], -0.32; in experiment [5] it was 0.188; in experiment [6], 0.0929; in experiment [7], -0.0607. Moreover, the composite z-score in [8] was 0.679; in [9], 0.406; in experiment [10], 0.664; in experiment [11], -0.15; in [13] it was 0.0844; in [14], -1.14. For the same compound, the composite z-score is -0.732 in experiment [15]; -0.228 in experiment [16]; -0.253 in experiment [17]; 0.148 in [18]; 0.0921 in [19]; -0.117 in experiment [20]. Further, the z-score in experiment [4] was -0.903 (inactive); in experiment [12] it was 0.788.
Consider `C=CCC(OC(C)=O)[C@@H]1[C@@H](N(Cc2ccc(-c3cccc(C(F)(F)F)c3)o2)C(=O)c2ccc(C)cc2)c2cc(OCCCO)ccc2N1C(=O)Cc1ccc2ccccc2c1` (stereo not given in full), for which the composite z-score in experiment [1] is -0.291; in experiment [2], -0.183; in experiment [3] it was 0.314; in experiment [5], -0.0662; in [6], -1.46; in [7] it was -0.206. Besides, the composite z-score in experiment [8] was -0.458; in [9], -0.214; in [10] it was 1.14; in experiment [11] it was -0.312; in experiment [13] it was -0.628; in experiment [14], -0.424. For the same compound, the composite z-score in [15] is -0.352; in experiment [16], -0.0704; in [17], -0.237; in [18], -0.122; in [19] it was -0.127; in [20], 0.236. In addition, the z-score in experiment [4] was -0.337 (inactive); in experiment [12] it was 0.237.
`COC(=O)C(CC#Cc1ccc2c(c1)[C@]1(C(=O)N2)[C@H](C(=O)Nc2nc3ccccc3s2)[C@H]2C(=O)O[C@H](c3ccccc3)[C@H](c3ccccc3)N2[C@@H]1c1ccccc1OCCO)C(=O)OC`: the composite z-score in experiment [1] is 1.61; in experiment [2], 0.473; in experiment [3], 0.561; in experiment [5], 0.904; in experiment [6], 1.24; in experiment [7], 0.282. In addition, the composite z-score was determined as 0.701 in experiment [8]; 0.193 in experiment [9]; 0.303 in [10]; 1.17 in experiment [11]; 0.286 in experiment [13]; 1.42 in experiment [14]. Besides, the composite z-score is 0.504 in [15]; -0.0346 in experiment [16]; 0.257 in experiment [17]; 0.733 in experiment [18]; 1.01 in experiment [19]; 2.31 in experiment [20]. The z-score in experiment [4] is 1.44 (inactive); in [12], -2.55.
